G9a inh = blocks human histone lysine methyltransferase G9a; G9a H3K9 monomethylation, AlphaScreen, 2 h; Q96KQ7; AID 504332; Potency, µM (doses to about 102 µM), for the others: top-dose activity, negative = inhibition, hits mostly inhibitors; hit rate 8.8% among 350,000; note: % is set by controls: 0 for no effect and ±100 for the full control effect; nearly all actives have a fitted effect of over 75% in size
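Quantitative HTS format: methyltransferase activity on a biotin-tagged H3K9 peptide is measured by AlphaScreen, using a rabbit anti-monomethyl-H3K9 antibody with streptavidin donor and anti-IgG acceptor beads. Final levels are 20 nM enzyme, 500 nM peptide, 20 uM SAM; 2 h RT.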
HP1b chromo inh = inhibitors of HP1-beta chromodomain binding to methylated histone tails. P83916. AlphaScreen HP1-beta / biotin-H3K9me3 peptide binding. Potency, µM (doses to about 114 µM), without a hit: top-dose activity change, negative = inhibition, actives largely listed as inhibitors. hit rate 0.56% among 390,000; note: nearly all actives have a fitted effect of over 70% in size
Target sequence (P83916 whole entry, looked up): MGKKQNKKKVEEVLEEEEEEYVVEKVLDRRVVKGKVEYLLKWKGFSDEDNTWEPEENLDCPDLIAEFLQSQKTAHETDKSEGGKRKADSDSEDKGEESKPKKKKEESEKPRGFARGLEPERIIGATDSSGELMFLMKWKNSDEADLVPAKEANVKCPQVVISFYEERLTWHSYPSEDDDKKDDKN
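Compound inhibition of the preformed complex between 50 nM HP1-beta and 50 nM biotinylated H3K9me3 peptide was read by AlphaScreen. Buffer was PBS pH 7.4 with 0.01% Tween-20. Incubations ran 30 min at room temperature, with 10 ug/mL donor/acceptor beads.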
PLK1 PBD inh = blocks phosphopeptide binding to human PLK1 polo-box domain | Potency, µM, for the others: max response, negative = inhibition, actives largely listed as inhibitors | Plk1 PBD binding of FITC phosphopeptide, fluorescence polarization | P53350 | hit rate 2.8% among 360,000 | AID 720504; note: series mostly up to about 57 µM; % is set by controls: 0 for no effect and ±100 for the full control effect; nearly all actives have a fitted effect of over 65% in size
Target sequence (P53350 whole entry, looked up, the tested form may be a part): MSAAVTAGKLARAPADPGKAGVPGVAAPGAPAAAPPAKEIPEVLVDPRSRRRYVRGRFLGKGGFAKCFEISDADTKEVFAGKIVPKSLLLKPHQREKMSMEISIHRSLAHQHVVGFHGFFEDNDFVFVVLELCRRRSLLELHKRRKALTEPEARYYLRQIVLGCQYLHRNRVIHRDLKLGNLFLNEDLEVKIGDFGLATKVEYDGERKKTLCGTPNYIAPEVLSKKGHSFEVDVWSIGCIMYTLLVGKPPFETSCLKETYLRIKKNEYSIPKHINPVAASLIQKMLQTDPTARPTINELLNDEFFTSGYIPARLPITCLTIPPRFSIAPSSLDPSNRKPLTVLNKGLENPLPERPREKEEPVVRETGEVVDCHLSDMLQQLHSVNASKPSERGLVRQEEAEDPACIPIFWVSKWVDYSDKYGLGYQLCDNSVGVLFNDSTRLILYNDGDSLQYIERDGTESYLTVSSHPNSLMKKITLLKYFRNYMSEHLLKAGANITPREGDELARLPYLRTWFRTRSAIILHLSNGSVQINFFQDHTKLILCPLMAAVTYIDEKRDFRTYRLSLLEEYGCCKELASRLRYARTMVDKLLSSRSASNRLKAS
JMJD2A Tudor inh = blocks the human JMJD2A Tudor domain | O75164 | AID 504339 | AlphaScreen JMJD2A-Tudor / H3K4me3 peptide binding | Potency, µM (titrated, usually from 114 µM), inactives show top-dose activity change, negative = inhibition, most hits filed as inhibitors | hit rate 4.4% among 390,000; note: % is set by controls: 0 for no effect and ±100 for the full control effect; nearly all actives have a fitted effect of over 50% in size
BAZ2B block = inhibitors of human BAZ2B bromodomain. AID 504333. hit rate 4.4% among 360,000. AlphaScreen BAZ2B-H3K14Ac peptide displacement. Q9UIF8. Potency, µM (series often up to 114 µM), without a hit: top-dose activity change, negative = inhibition, most hits filed as inhibitors; note: % is set by controls: 0 for no effect and ±100 for the full control effect; nearly all actives have a fitted effect of over 60% in size
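Inhibition is scored as reduced AlphaScreen emission. The BAZ2B/b-H3(5-23)K14Ac complex (50 nM each) in PBS pH 7.4, 0.01% Tween-20 meets compound (up to 110 uM) for 30 min at RT before bead addition.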
VDR inhibitor = inhibitors of human vitamin D receptor; VDR-SRC2-3 peptide fluorescence polarization, 2 h; Potency, µM, for the others: max response, negative = inhibition, actives largely listed as inhibitors; hit rate 0.93% among 400,000; note: % is set by controls: 0 for no effect and ±100 for the full control effect
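Measured by FP: displacement of SRC2-3 coactivator peptide from VDR by library compounds, following a two-hour ambient incubation.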
Numbers without * were called inactive; ? = inconclusive; . = no result given; [ ] = remark or other dose. Shown are actives, neighbours in structure and some others; about 11% of the full set was active somewhere. Calls come from the whole dose curve; as a rule, active = well fitted curve in the direction sought with a large enough effect; inconclusive = small, poorly fitted or top-dose-only effect, or another doubt; inactive = no such curve, though single readings can be large; an effect the other way counts as inactive or inconclusive. Potency is the fitted concentration of half-maximal effect.

SMILES	G9a inh	HP1b chromo inh	PLK1 PBD inh	JMJD2A Tudor inh	BAZ2B block	VDR inhibitor
O=C(O)/C=C\C(=O)Nc1ccc(F)c(F)c1F	39.8µM*	67.8%	-0.2%	-0.3%	-3.1%	-14.0%
CN(CCc1ccccn1)C(=O)c1ccc(OC(F)(F)F)cc1	25.3%	31.0%	-10.1%	-3.4%	-8.6%	13.7%
Cc1cnc(CNc2nc(-c3ccoc3)nc3ccccc23)cn1	-45.3%[0.501 µM]	.	.	.	.	?
COc1cccc(OCc2cc(C(=O)NCc3cnc4ccccn34)no2)c1	9.5%	24.2%	1.2%	-19.7%	-32.0%	-13.7%
COc1cccc(Nc2sc(C(=O)c3ccc(Cl)cc3)c(N)c2C(=O)NCCc2ccc(OC)c(OC)c2)c1	10µM*	-15.9%	.	?	?	10.3%
O=C1c2ccccc2C(=O)N1c1cccc(=O)[nH]1	.	.	.	-10.9%	.	.
COc1ccccc1Nc1ncccc1C(=O)O	-17.0%[59 µM]	6.7%	0.0%	-16.3%	-4.2%	-1.3%
C/C(CC(=O)NC(C)(C)C)=N\NC(N)=S	3.98µM*	?	-4.8%	?	?	1.4%
O=[N+]([O-])c1cc(-n2cnnn2)ccc1N1CCC(Cc2ccccc2)CC1	4.4%[0.501 µM]	-42.1%	-3.7%	10µM*	28.2µM*	7.5%
O=C(CN1CCN(Cc2ccccc2Cl)CC1)N/N=C/c1ccccn1	50.1µM*	26.6%	-13.2%	-11.1%	2.4%	-14.3%
OC(c1ccc(Cl)c(Cl)c1)c1ncc(-c2ccccc2C(F)(F)F)[nH]1 (stereo not given)	.	.	1.0%	.	.	.
Cc1ccc2c(c1)[nH]c1c(=O)n(CCN3CCNCC3)cnc12	44.7µM*	35.3%	-8.7%	-17.7%	0.2%	1.2%
CC(/C=N/NC(=O)c1ccccc1F)=C\c1ccccc1	25.2%	18.3%	-8.2%	-17.2%	-14.9%	-10.4%
Cc1cc(=O)[nH]c(SCC(=O)c2ccc3c(c2)NC(=O)CO3)n1	-39.3%[59 µM]	8.2%	-27.7%	-18.3%	-3.5%	16.4%
COC(=O)c1ccccc1NC(=O)COC(=O)[C@H](C)NC(N)=O	?	-10.1%	-6.0%	-10.9%	12.4%	13.8%
COCCNc1nnc(SCC(=O)NNC(=O)c2ccccc2)s1	?	?	26.7µM*	-18.5%	-14.6%	-9.9%
Cc1ccc(C(=O)NNC(=O)CSc2nc(N)cc(N)n2)cc1	-7.2%[59 µM]	?	26.7µM*	-17.0%[57.1 µM]	3.4%	-0.1%
CCCn1cnc2cc(NCc3ccccc3O)ccc21	39.8µM*	4.0%	-9.1%	-35.9%	-30.4%	23.0%
CCNC(=O)C1(C)CCCN1C(=O)c1cc(OC)c(OC)c(OC)c1 (stereo not given)	.	.	0.7%	.	.	.
C=CCn1c(SCC)nc2sc3c(c2c1=O)CCc1ccccc1-3	36.2%	65.4%	-9.8%	33.3%	20.3%[57.1 µM]	-8.6%
Cn1ccsc1=NC(=O)c1ccc([N+](=O)[O-])o1	?	?	-24.6%	56.2µM*	-30.4%	-0.7%
CCCCn1c(N)c(N(CC(C)C)C(=O)c2ccco2)c(=O)[nH]c1=O	50.1µM*	27.1%	3.5%	4.3%	9.4%	-3.8%
C/C(=C\c1ccccc1)CN1CCC(C(=O)N2CCC(C)CC2)CC1	10µM*	-29.7%	-21.5%	-0.8%[11.4 µM]	?	-7.0%
COc1ccc(C2=C(C)C(=NCCCN3CCN(c4cc(C)ccc4C)CC3)NS2(=O)=O)cc1	-32.3%[59 µM]	13.4%	.	-14.6%	-10.3%	4.9%
O=C(COC(=O)c1ccc(O)cc1O)NC1CCCCCC1	19.9%[59 µM]	-0.5%	-14.0%	-12.8%	8.0%	-0.4%
SMILES	G9a inh	HP1b chromo inh	PLK1 PBD inh	JMJD2A Tudor inh	BAZ2B block	VDR inhibitor
C[C@H](NS(=O)(=O)OCC(Cl)(Cl)Cl)C1CC1c1ccccc1 (stereo not given in full)	?	-17.3%	-28.1%	44.7µM*	?	-9.5%
Cc1ccc(C(=O)Nc2ccc(Br)cc2)cc1S(=O)(=O)NCc1ccccc1	-0.7%[59 µM]	15.6%	.	-23.5%	-3.4%	24.1%
CCC(C)C(NC(=O)OC(C)(C)C)C(=O)NC1COC2CC(n3ccc(=O)[nH]c3=O)OC12 (stereo not given)	.	22.1%	.	-3.4%	.	9.3%
COc1cc(CNCCNC(=O)c2cccs2)cc(OC)c1OC	.	-20.5%	-2.2%	28.2µM*	89.1µM*	2.2%
O=C(O)/C(=C\c1ccccc1Cl)c1ccc(S(=O)(=O)N2CCCCC2)s1	?	34.5%	-12.1%	-11.0%	-38.1%	-6.1%
O=C(Nc1ccc(NC(=S)NC(=O)c2ccccc2Cl)cc1)c1cccc(Cl)c1	.	14.2%	-1.4%	-21.5%	.	-4.6%
CCCN1CCCc2cc(CN)ccc21	8.91µM*	?	18.9µM*	3.98µM*	44.7µM*	28.2µM*
Cc1cc(C(F)(F)F)nn1Cc1n[nH]c(=S)n1-c1ccc(F)cc1	10µM*	21.3%	-19.8%	-29.4%[57.1 µM]	-32.3%	-12.5%
Cc1nc2cnc(N3CCOCC3)nc2n(Cc2cccs2)c1=O	-11.6%[12.7 µM]	.	.	.	.	-11.7%
O=C(COC(=O)CCc1nc2ccccc2s1)NCc1ccco1	1.9%	5.9%	-6.1%	-13.4%	-20.2%	-2.6%
COc1ccc(C(=O)/C=C/c2cn(CC(O)CN3CCOCC3)c3ccccc23)cc1 (stereo not given)	44.7µM*	-3.0%	16.6%	-23.5%	?	-15.4%
O=C(CSc1oc(-c2cccs2)nc1S(=O)(=O)c1ccc(F)cc1)NCC1CCCO1 (stereo not given)	44.7µM*	30.0%	-27.2%	-29.9%	-0.2%	-12.8%
O=c1cc(CO)oc(C(Nc2ccccn2)c2ccc(F)cc2)c1O (stereo not given)	-119.8%[12.7 µM]	?	15µM*	39.8µM*	-27.2%	28.2µM*
CCOc1ccc(NC(=O)c2c(NC(=O)CNCCN3CCOCC3)sc3c2CCC3)cc1	39.8µM*	3.2%	-2.0%	79.4µM*	44.7µM*	27.8%
CCn1c(COc2ccc(C)cc2)nnc1SCc1ccc(C#N)cc1	.	23.2%	-1.6%	-6.6%	6.3%	-4.2%
Cc1ccc(S(=O)(=O)c2nc(-c3ccccc3F)oc2NCc2ccccc2)cc1	?	5.1%	.	-17.0%	?	-18.1%
CCCOc1ccc(-c2nn(-c3ccccc3)cc2/C=C2\SC(=S)N(C3CCS(=O)(=O)C3)C2=O)cc1 (stereo not given)	-30.7%	12.5%	?	-22.1%	-9.6%	-7.7%
CN1CCCN(S(=O)(=O)c2ccc(O)c(C(=O)O)c2)CC1	79.4µM*	22.0%	3.4%	-14.7%	-12.0%	7.3%
COc1ccc(/C(O)=C2/C(=O)C(=O)N(CCN(C)C)C2c2ccc(OC)c(OC)c2)c(C)c1 (stereo not given)	39.8µM*	19.1%	-1.9%	-12.8%	-37.9%	-3.0%
Cn1cccc1/C=N/n1c(-c2ccc(C(C)(C)C)cc2)n[nH]c1=S	7.94µM*	50.1µM*	?	50.1µM*	44.7µM*	-9.6%
O=C(N[C@@H](Cc1c[nH]c2ccccc12)C(=O)O)c1ccc(Cl)cc1	21.5%	15.3%	4.5%	-14.4%	19.5%	9.8%
O=C(c1cc(-c2ccc(Cl)cc2)on1)N(Cc1ccc(F)cc1)Cc1ccco1	13.0%[59 µM]	63.8%	.	4.3%	11.0%	13.7%
O=C1C2C3C=CC(CC3)C2C(=O)N1c1ccc([N+](=O)[O-])cc1 (stereo not given)	31.6µM*	19.2%	-7.5%	-5.6%	-3.6%	-8.1%
COc1cccc(-n2nnnc2S(C)(=O)=O)c1	?	37.2%	7.52µM*	-10.4%	-0.7%	44.7µM*
Cc1ccc(N2CC(C(=O)NCc3ccccn3)CC2=O)cc1 (stereo not given)	-48.9%[12.7 µM]	27.6%	-2.2%	-8.3%	11.0%	8.0%

Screening data deposited in PubChem by National Center for Advancing Translational Sciences (NCATS).
